Laboratory results reported in the supplement of paper PMC3414501.
Counter-ions that a name gives are not always drawn.

How the values were obtained:
[1] = system: S. cerevisiae SK1 pCDA2-eGFP (USY613), sporulating; experiment: CDA2-GFP sporulation assay sensitivity score (z-score vs DMSO controls); higher = stronger inhibition of sporulation, active = hit call of the paper;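 note: active if sensitivity score above 5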
[2] = system: S. cerevisiae AD1-9 (efflux-pump deficient), vegetative growth in YPD; experiment: growth sensitivity score (doubling time z-score vs DMSO controls); higher = slower growth, strongly negative scores also mark growth inhibition (complete suppression), active = hit call of the paper
Summary of the method: (§1)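 Optical density of Saccharomyces cerevisiae cultures in microtiter plates was followed every 15 min for 24 hours after seeding at an OD600 of 0.065. Eight solvent-only wells were run per experiment. Growth sensitivity scores were found by subtracting the solvent-only mean from the compound mean and dividing by the solvent-only standard deviation.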

[3] = system: S. cerevisiae BY4741 (wild-type), vegetative growth in YPD; experiment: as above
Summary of the method: as §1

| SMILES | CDA2-GFP sporulation assay sensitivity score [1] | growth sensitivity score [2] | growth sensitivity score [3] |
| --- | --- | --- | --- |
| Cc1cccc(C)c1NC(=O)C1CCCCN1C (stereo unspecified) [Mepivacaine hydrochloride] (stock concentration (mM, diluted 1:100): 10) | 1.82 (inactive) | -3.28 | -0.29 (inactive) |
| CCN1CCN(c2cc3c(cc2F)c(=O)c(C(=O)O)cn3C2CC2)CC1 [Enrofloxacin] (stock concentration (mM, diluted 1:100): 10) | 2.66 (inactive) | 37.5 (active) | 3.15 (active) |
| CC[C@H]1OC(=O)[C@H](C)[C@@H](O[C@H]2C[C@@](C)(OC)[C@@H](O)[C@H](C)O2)[C@H](C)[C@@H](O[C@@H]2O[C@H](C)C[C@H](N(C)C)[C@H]2O)[C@](C)(OC)C[C@@H](C)C(=O)[C@H](C)[C@@H](O)[C@]1(C)O [Clarithromycin] (stock concentration (mM, diluted 1:100): 10) | -0.51 (inactive) | -1.97 (inactive) | 1.37 (inactive) |
| O=C(CCNNC(=O)c1ccncc1)NCc1ccccc1 [Nialamide] (stock concentration (mM, diluted 1:100): 10) | 1.74 (inactive) | -0.06 (inactive) | 0.19 (inactive) |
| COc1ccccc1OCCNCC(O)COc1cccc2[nH]c3ccccc3c12 (stereo unspecified) [Carvedilol] (stock concentration (mM, diluted 1:100): 10) | -0.9 (inactive) | 50.7 (active) | 0.43 (inactive) |
| CC(=O)O[C@@]12CO[C@@H]1C[C@H](O)[C@@]1(C)C(=O)[C@H](O)C3=C(C)[C@@H](OC(=O)[C@H](O)[C@@H](NC(=O)OC(C)(C)C)c4ccccc4)C[C@@](O)([C@@H](OC(=O)c4ccccc4)[C@H]21)C3(C)C [Docetaxel] (stock concentration (mM, diluted 1:100): 10) | -0.23 (inactive) | -0.53 (inactive) | 1.16 (inactive) |
| NC[C@H]1CC[C@H](C(=O)Oc2ccc(CCC(=O)O)cc2)CC1 [Cetraxate hydrochloride] (stock concentration (mM, diluted 1:100): 9) | -0.06 (inactive) | -0.24 (inactive) | 1.25 (inactive) |
| CC(C)(C)NC(=O)[C@H]1CC[C@H]2[C@@H]3CC[C@H]4NC(=O)C=C[C@]4(C)[C@H]3CC[C@]12C [Finasteride] (stock concentration (mM, diluted 1:100): 10) | 3.51 (inactive) | 20.2 (active) | 1.37 (inactive) |
| CC1(C)C[C@@H]1C(=O)N/C(=C\CCCCSC[C@H](N)C(=O)O)C(=O)O [Cilastatin] (stock concentration (mM, diluted 1:100): 9.4) | -1.2 (inactive) | -1.86 (inactive) | -0.97 (inactive) |
| CC(=O)O[C@]1(C(C)=O)CC[C@H]2[C@@H]3C=C(C)C4=CC(=O)CC[C@]4(C)[C@H]3CC[C@@]21C [Megestrol acetate] (stock concentration (mM, diluted 1:100): 10) | 0.75 (inactive) | 38.5 (active) | 1.27 (inactive) |
| COc1ccc2c(c1)c(CC(=O)O)c(C)n2C(=O)c1ccc(Cl)cc1 [Indomethacin] (stock concentration (mM, diluted 1:100): 10.5) | 0.38 (inactive) | 0.93 (inactive) | 0.62 (inactive) |
| CN1CCN(c2nc3cc(C(F)(F)F)ccc3n3cccc23)CC1 (stock concentration (mM, diluted 1:100): 10) |  |  | 351 (active) |
| CC(C)OC(=O)CCC/C=C\C[C@@H]1[C@@H](CC[C@@H](O)CCc2ccccc2)[C@H](O)C[C@@H]1O [Latanoprost] (stock concentration (mM, diluted 1:100): 10.3) | 8.85 (active) | 125 (active) | 0.43 (inactive) |
| CN(CCOc1ccc(NS(C)(=O)=O)cc1)CCc1ccc(NS(C)(=O)=O)cc1 [Dofetilide] (stock concentration (mM, diluted 1:100): 10) | -0.99 (inactive) | -1.59 (inactive) | -2.19 |
| NC1CCN(c2cccc(Cl)n2)CC1 (stock concentration (mM, diluted 1:100): 10) | 13.8 (active) | -0.47 (inactive) | -0.16 (inactive) |
| CN1CCN(CCCN2c3ccccc3Sc3ccc(Cl)cc32)CC1 [Prochlorperazine] (stock concentration (mM, diluted 1:100): 10.4) | 2.72 (inactive) |  | 146 (active) |
| Nc1c2c(nc3c1CCC3)CCCC2 [Amiridine] (stock concentration (mM, diluted 1:100): 10) | 2.39 (inactive) | 4.09 (active) | 4.93 (active) |
| COc1ccccc1OCC(O)CN1CCN(CC(=O)Nc2c(C)cccc2C)CC1 (stereo unspecified) [Ranolazine dihydrochloride] (stock concentration (mM, diluted 1:100): 8.6) | -1.05 (inactive) | -1.41 (inactive) | -0.31 (inactive) |
